From PubChem BioAssay
EPAC2 antag – antagonists of human EPAC2. AID 720708. Q8WZA2. Potency, µM (highest dose often 114 µM), for inactives: top-dose activity, negative = inhibition, actives largely listed as inhibitors. 360,000 tested, 0.18% active. EPAC2 GEF exchange of Rap1B-BODIPY-GDP, fluorescence; further: on the % scale 0 is the no-effect control and ±100 the full control effect; nearly all actives have a fitted effect of over 45% in size
Rango dissoc inh – prevents RanGTP from dissociating the Rango-importin beta complex; 340,000 tested, 0.071% active; Biochemical FRET Rango-importin beta, RanGTP-induced dissociation; Potency, µM (highest dose often 46.1 µM), inactives show at the highest dose activity change, negative = inhibition; AID 540253; calls by dose curve; further: % of control where 0% means no effect; nearly all actives have a fitted effect of over 45% in size
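Rango/importin beta premix (0.1/0.25 uM final), PBS + 1 mM DTT + 0.02% Tween-20 + 0.1% BSA; cpd 5 min RT; FRET pre-read; + RanGTP-RCC1 (0.6 uM Ran, 2 mM GTP, 0.2 uM RCC1); 45 min RT; FRET post-read, ex 430, em 486/530 nm.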
EPAC1 ag – activates human EPAC1 exchange factor. Potency, µM (titrated, usually from 154 µM), inactives show top-dose activation, usual class: activators. O95398. 360,000 tested, 0.073% active. EPAC1 agonist qHTS, biochemical assay; response scale: 100% = response to 6.5 mM cAMP. AID 720707; further: nearly all actives have a fitted effect of over 60% in size
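EPAC1 100 nM, Rap1B–BODIPY-GDP 250 nM, unlabeled GDP 50 uM; compound titration; 5 min RT; kinetic read ex480/em540 at 5-min intervals ×30 min; data normalized to 6.5 mM cAMP agonist control.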
EPAC1 antagonist – EPAC1 (human) antagonism. Potency, µM (titrated, usually from 115 µM), for inactives: at the top dose activity change, negative = inhibition, usual class: inhibitors. EPAC1 GEF assay, Rap1b-BODIPY-GDP exchange fluorescence. 360,000 tested, 0.14% active;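 further: plate controls were vehicle for no effect and positive control for full effect; nearly all actives have a fitted effect of over 50% in size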
Rango-impB inh – prevents formation of the Rango-importin beta complex | Q14974 | 340,000 tested, 0.031% active | Rango CFP/YFP FRET sensor + importin beta, 45 min | Potency, µM (top dose mostly 92.2 µM), without a hit: at the top dose inhibition of complex formation | AID 540263; calls by dose curve;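 further: 0% = DMSO wells and 100% = buffer wells lacking importin beta; nearly all actives have a fitted effect of over 15% in size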
Target sequence (Q14974 whole entry, looked up): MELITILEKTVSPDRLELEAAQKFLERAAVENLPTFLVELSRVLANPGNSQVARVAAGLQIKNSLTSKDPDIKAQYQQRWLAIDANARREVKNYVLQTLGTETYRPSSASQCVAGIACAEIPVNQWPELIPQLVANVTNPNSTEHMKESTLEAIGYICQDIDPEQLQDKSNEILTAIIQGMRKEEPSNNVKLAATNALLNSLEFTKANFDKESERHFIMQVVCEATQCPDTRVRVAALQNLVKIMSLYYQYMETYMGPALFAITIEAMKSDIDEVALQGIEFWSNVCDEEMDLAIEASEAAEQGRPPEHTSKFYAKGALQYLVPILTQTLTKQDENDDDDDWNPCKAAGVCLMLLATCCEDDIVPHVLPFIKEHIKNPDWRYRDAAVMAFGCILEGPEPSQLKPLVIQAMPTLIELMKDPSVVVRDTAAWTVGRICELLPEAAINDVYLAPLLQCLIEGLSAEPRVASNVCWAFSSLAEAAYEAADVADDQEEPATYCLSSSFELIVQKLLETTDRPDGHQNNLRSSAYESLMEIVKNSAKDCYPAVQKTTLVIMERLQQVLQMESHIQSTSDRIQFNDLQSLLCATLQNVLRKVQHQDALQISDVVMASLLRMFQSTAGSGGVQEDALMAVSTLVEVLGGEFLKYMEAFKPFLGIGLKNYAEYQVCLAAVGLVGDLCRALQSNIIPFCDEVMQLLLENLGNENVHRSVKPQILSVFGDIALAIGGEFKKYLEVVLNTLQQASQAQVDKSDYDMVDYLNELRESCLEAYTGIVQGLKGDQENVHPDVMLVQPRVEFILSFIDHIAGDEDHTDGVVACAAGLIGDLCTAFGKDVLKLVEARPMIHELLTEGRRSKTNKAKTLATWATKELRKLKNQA
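FRET biosensor Rango (snurportin 1 IBB between N-terminal EYFP and C-terminal Cerulean), 50 nM in PBS/1 mM DTT/0.02% Tween-20/0.1% BSA, preincubated 5 min RT with compound; 0.125 microM importin beta added, 45 min RT, CFP/YFP FRET ratio read.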
EPAC2 agonist – EPAC2 (human) agonism | Q8WZA2 | EPAC2 activation, biochemical qHTS; response scale: 100% = 6.5 mM cAMP response | Potency, µM (top dose mostly 154 µM), without a hit: at the top dose activation, actives largely listed as activators | 360,000 tested, 0.079% active | AID 720711; further: nearly all actives have a fitted effect of over 50% in size
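Compounds were titrated in qHTS against a Rap1B-BODIPY-GDP (250 nM) complex with EPAC2 (100 nM) and GDP (50 uM). BODIPY-GDP release tracked at 480/540 nm over 30 min at room temperature, normalized to 6.5 mM cAMP.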
* hit, by the source's call; i = inactive; ? = inconclusive; . = no result shown; [ ] = another dose, or the depositor's remark. Most compounds without a hit are left out; they make up all but 0.43% or so of the library. Unless noted, the call rests on the fitted dose curve; in most records, active means well fitted curve in the direction sought with a large enough effect; inconclusive means small, poorly fitted or top-dose-only effect, or another doubt; inactive means no such curve, though single readings can be large; an effect the other way counts as inactive or inconclusive. Potency means the concentration at half of the fitted maximal effect.

SMILES	EPAC2 antag	Rango dissoc inh	EPAC1 ag	EPAC1 antagonist	Rango-impB inh	EPAC2 agonist
COc1cc(NC(=O)Nc2nc(C(N)Cc3ccc(C(F)(F)F)cc3)cs2)cc(OC)c1OC (stereo not given)	2%	.	-27%	0%	.	3%
COc1ccc(/C=C2/C(=O)N(CC3CCCO3)C(=S)N2C)c(OC)c1 (stereo not given)	451%	?	-285%	50µM*	?	i
CC(=O)Nc1cccc(C(=O)/C=C/c2ccc(F)cc2)c1	-7%	16%	-3%	79µM*	4%	9%
COc1cc(C(=O)c2ccccc2)c([N+](=O)[O-])cc1OC	79µM*	2%	-9%	-3%	1%	3%
CCOc1ccc2c(ccc(/C=C/c3cc(C)c4cccnc4c3O)[n+]2C)c1	40µM*	-31%	63µM*	35µM*	?	?
COc1ccc(/C(O)=C/c2nc3ccccc3n(-c3ccccc3)c2=O)cc1	104%[57.1 µM]	?	1%	25%	?	89µM*
COCCNc1nc(Nc2ccc(C)cc2C)c2sccc2n1	-5%	.	-13%	-5%	.	14%
Cc1ccc(S(=O)(=O)N2[C@@H](c3ccc(Cl)c(Cl)c3)C(C(=O)O)=C[C@H]2CC2CCCC2)cc1	?	7%	-15%	50µM*	-1%	-3%
CN(C)C(=O)C[C@@H]1C=C[C@@H](NC(=O)C2CCC2)[C@@H](CO)O1	-5%	.	5%	6%	.	6%
COc1ccc(C(=O)c2ccccc2)c2c(O)ccc(C(=O)c3ccccc3)c12	5%	-5%	-14%	-1%	-1%	6.3µM*
O=C1N(Cc2ccccc2)c2ccc(Br)cc2[C@]12C[C@H](O)CO2	-16%	.	-2%	-6%	.	5%
Oc1c(Br)cc(Br)cc1CNc1cccc2cccnc12	11µM*	?	15%	-26%	?	2%
CN(CC(=O)Nc1ccc(F)cc1)C(=O)CSc1ccc2c(c1)OCCO2	-2%	-17%	14%	11%	0%	3%
COc1cc(/C=C(/C#N)C(=O)NCc2ccccc2)cc(OC)c1OC	7%	6%	2%	-14%	0%	5%
CC(C)(C)NC(=O)NC(=O)CN1CCN(S(=O)(=O)c2ccc3c(c2)CCCC3)CC1	-12%	-2%	56µM*	-9%	-1%	-2%
CCOC(=O)[C@]12CCCC=C1N(CCC1=CCCCC1)C(=O)[C@H](CC(=O)NCCCN1CCCC1=O)C2	6%	.	-3%	-8%	.	12%
CC(=O)Nc1cccc(C(=O)/C=C/c2ccc(Br)cc2)c1	-8%	19%	14%	-19%	2%	15%
COc1cccc(/C=C2\SC(N)=NC2=O)c1OS(=O)(=O)c1ccccc1	6%	0%	4%	3%	2%	9%
O=C(C=Cc1ccccc1)c1c[nH]c2ccccc2c1=O	-1%	0%	0%	79µM*	3%	4%
CCCN1CCc2c(sc(NC(=O)CCS(=O)(=O)c3ccccc3)c2C(N)=O)C1	-4%	?	7%	-10%	?	13%
